In PubChem BioAssay:
A number with no mark means an inactive call. No rule for the calls is given here.

Target: Pantothenate synthetase (Mycobacterium tuberculosis (strain ATCC 25618 / H37Rv)) (UniProt P9WIL5)
Assay: Recombinant Mtb pantothenate synthetase (PanC) inhibitors, coupled enzyme, confirmatory (AID 375);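 also: 0% = full reaction with vehicle and 100% = no enzyme background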
Details: coupled enzyme assay; at 10 µM, active compounds read high

Chain of Pantothenate synthetase (Mycobacterium tuberculosis (strain ATCC 25618 / H37Rv)) (P9WIL5 whole entry, looked up): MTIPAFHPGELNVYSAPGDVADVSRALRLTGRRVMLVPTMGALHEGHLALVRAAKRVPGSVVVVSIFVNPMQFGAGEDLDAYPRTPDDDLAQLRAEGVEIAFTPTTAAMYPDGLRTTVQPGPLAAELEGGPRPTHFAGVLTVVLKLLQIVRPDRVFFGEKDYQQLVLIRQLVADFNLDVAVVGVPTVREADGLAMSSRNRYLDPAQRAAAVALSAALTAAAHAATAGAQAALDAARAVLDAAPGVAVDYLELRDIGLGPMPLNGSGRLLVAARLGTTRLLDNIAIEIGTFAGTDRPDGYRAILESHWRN

Compound | inhibition
Cc1nc(NC2=NCN(CCc3ccccc3)CN2)nc2c(C)cccc12 | 0%
O=C(Oc1ccc(Cl)cc1N1C(=O)CCC1=O)c1ccco1 | 6%
O=C(CC1CCS(=O)(=O)C1)Nc1ccc[nH]c1=O (stereo not given) | 2%
O=C(c1ccco1)N1CCN(C(=O)c2cc3c(s2)-c2ccccc2OC3)CC1 | 11%
Cc1ccc(S(=O)(=O)N2CCC(C(=O)NCCN3CCCCCC3)CC2)cc1 | 0%
CCC(=O)Nc1ccc(NC(=O)CSc2nnnn2C(C)C)cc1 | 0%
Cc1cncn1CCc1nc2c3ccccc3nc(=S)n2[nH]1 | 7%
COC(=O)c1c(NC(=O)CSc2nnc(-c3cccnc3)n2Cc2ccco2)sc(C)c1C | 0%
COc1ccc2ccccc2c1CN1CCCC(CO)C1 (stereo not given) | 0%
COc1cc(C(=O)Nc2nc(-c3cccs3)cs2)cc(OC)c1OC | 0%
CN(C(=O)COc1cc(=O)n(C)c2ccccc12)c1ccc(Br)cc1 | 0%
CC(C)(C)NCC(O)COc1cccc2c1C[C@H](O)[C@H](O)C2 (stereo not given in full) | 0%
Fc1cccc(Cl)c1Cn1nnc2c(NCc3ccccn3)ncnc21 | 0%
COC(=O)c1ccc(CN(c2ccccc2OC)S(=O)(=O)c2cccs2)o1 | 2%
CCCN(CCC)S(=O)(=O)c1ccc(C(=O)O)cc1 | 0%
COc1ccc(Cl)cc1NC(=O)CCN1CCN(c2ccccc2C)CC1 | 0%
O=S(=O)(Nc1nc2ccccc2nc1NCc1ccco1)c1cccs1 | 2%
Cc1ccc(S(=O)(=O)Cc2ccc(C(=O)N3CCN(Cc4ccccc4)CC3)o2)cc1 | 3%
COc1cc2[nH]c(=O)n(CCCCCC(=O)NCCCN3CCCC3=O)c(=O)c2cc1OC | 0%
CN(C(=O)C1CCOC1)c1nnc(-c2cccnc2)s1 (stereo not given) | 0%

Compound | inhibition
COc1ccc(C)cc1NC(=O)CCC(=O)Nc1ccc2nc(N3CCN(C)CC3)cc(C)c2c1 | 0%
Cc1cc(Nc2ccc(C(=O)O)cc2)n2nc(C)nc2n1 | 7%
O=C1C(Cl)=C(N2CCCCC2)C(=O)N1c1ccccc1Cl | 7%
O=C(NCc1nnc(SCC(=O)N2CCCCCC2)o1)c1ccco1 | 8%
C=CCOc1nc2c(c(=O)n(C)c(=O)n2C)n1Cc1c(Cl)cccc1Cl | 1%
CCCCCCCC(=O)OCC(=O)[C@@]1(O)CC[C@H]2[C@@H]3CCC4=CC(=O)CC[C@]4(C)[C@H]3[C@@H](O)C[C@@]21C | 1%
COc1ccc2c(CC(=O)Nc3nnc(C4CC4)s3)coc2c1 | 0%
O=c1c2c3nc4ccccc4nc3n(CC3CCCO3)c2ncn1CCc1ccccc1 (stereo not given) | 9%
CCCn1c2c(c(O)c(C(=O)NC)c1=O)CCCC2 | 5%
CCOc1cc2[nH]c(=S)n(CC3CCCO3)c(=O)c2cc1OCC (stereo not given) | 9%
N#CC1=C(SCc2ccccc2)NC(=O)C(C#N)C12CCCC2 (stereo not given) | 2%
CCc1nnc(NC(=O)CSc2nc3ccccc3s2)s1 | 2%
O=C(NCCN1CCOCC1)c1csc2c1CCCC2 | 0%
O=c1c2ccc(-c3nnc4n3-c3ccccc3SC4)cc2nc2n1CCCCC2 | 0%
O=C(CN1C(=O)c2ccccc2S1(=O)=O)NCc1ccccc1Cl | 0%
Cc1ccc(Cn2c(NCCc3ccccc3)nc3c2c(=O)n(C)c(=O)n3C)cc1 | 4%
Cc1cccn2c(=O)c3cc(C(=O)N4CCCc5ccccc54)n(C)c3nc12 | 0%
COCCN(CCOC)C(=O)c1sc2nc(-c3ccccc3)cn2c1C | 0%
Cc1ccc(NC(=O)CC2Nc3ccccc3NC2=O)cc1Cl (stereo not given) | 0%
O=C(NCc1ccccc1)N[C@@H](Cc1ccccc1)C(=O)O | 1%
